# This excerpt belongs to a sample that is enriched for the strongest signals.
# B1: Mg1lysM (Mycosphaerella graminicola) (protein)
# chain: QRNPITITPQFDCGATNSQQYVARSGDTLTKIAQEIYHDVVGVCDIARANNLADPNRIDAGTPYTIPINCQTYDRNSCL
# Columns and labels:
# Experiment in all cases: glycan array binding signal (z-score within array); higher = stronger binding
# Details in all cases: glycan notation: IUPAC condensed, linker removed
# [1] = target: GlcNAc(b1-4)GlcNAc(b1-4)GlcNAc(b1-4)GlcNAc(b1-4)GlcNAc
# Procedure, shortened: (§1)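 From the Consortium for Functional Glycomics database, 3228 arrays were curated, keeping only those whose protein sequence was available. Binding is given as a within-array Z-score averaged across arrays sharing a protein sequence and across linkers. Negative Z-scores can be read as non-binding.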
# [2] = target: GlcNAc(b1-4)GlcNAc(b1-4)GlcNAc(b1-4)GlcNAc(b1-4)GlcNAc(b1-4)GlcNAc
# Procedure, shortened: as §1
# [3] = target: Kdn(a2-3)Gal(b1-4)[Fuc(a1-3)]GlcNAc
# Procedure, shortened: as §1
# [4] = target: Neu5Ac(a2-3)Gal(b1-3)GlcNAc(b1-2)Man(a1-3)[GlcNAc(b1-4)][Neu5Ac(a2-3)Gal(b1-3)GlcNAc(b1-2)Man(a1-6)]Man(b1-4)GlcNAc(b1-4)GlcNAc
# Procedure, shortened: as §1
# [5] = target: Neu5Ac(a2-3)Gal(b1-3)GlcNAc(b1-2)[Neu5Ac(a2-3)Gal(b1-3)GlcNAc(b1-4)]Man(a1-6)[Neu5Ac(a2-3)Gal(b1-3)GlcNAc(b1-2)Man(a1-3)]Man(b1-4)GlcNAc(b1-4)GlcNAc
# Procedure, shortened: as §1
# [6] = target: Neu5Ac(a2-3)Gal(b1-3)[Fuc(a1-4)]GlcNAc
# Procedure, shortened: as §1
# [7] = target: Neu5Ac(a2-3)Gal(b1-4)GlcNAc(b1-2)Man(a1-3)[GlcNAc(b1-4)][Neu5Ac(a2-3)Gal(b1-4)GlcNAc(b1-2)Man(a1-6)]Man(b1-4)GlcNAc(b1-4)GlcNAc
# Procedure, shortened: as §1
# [8] = target: Neu5Ac(a2-3)Gal(b1-4)GlcNAc(b1-6)[Neu5Ac(a2-3)Gal(b1-3)]GalNAc
# Procedure, shortened: as §1
# [9] = target: Neu5Ac(a2-3)Gal(b1-4)GlcNAc6S
# Procedure, shortened: as §1
# [10] = target: Neu5Ac(a2-6)Gal(b1-4)GlcNAc(b1-2)Man(a1-3)[GlcNAc(b1-2)Man(a1-6)]Man(b1-4)GlcNAc(b1-4)GlcNAc
# Procedure, shortened: as §1
# [11] = target: Neu5Ac(a2-6)Gal(b1-4)GlcNAc(b1-3)Gal(b1-4)GlcNAc(b1-3)GalNAc
# Procedure, shortened: as §1
# [12] = target: Neu5Ac(a2-6)Gal(b1-4)GlcNAc(b1-3)GalNAc
# Procedure, shortened: as §1
# [13] = target: Neu5Ac(a2-6)GalNAc(b1-4)GlcNAc
# Procedure, shortened: as §1
# [14] = target: Neu5Ac(a2-6)GlcNAc(b1-4)GlcNAc(b1-4)GlcNAc
# Procedure, shortened: as §1
# [15] = target: Neu5Ac(b2-6)GalNAc
# Procedure, shortened: as §1
# [16] = target: Neu5Gc(a2-3)Gal(b1-3)GlcNAc
# Procedure, shortened: as §1
# [17] = target: Neu5Gc(a2-8)Neu5Gc(a2-6)Gal(b1-4)GlcNAc
# Procedure, shortened: as §1
binder,measurement,setting,value
B1,glycan array binding signal (z-score),[1],11.9
same,glycan array binding signal (z-score),[2],7.47
same,glycan array binding signal (z-score),[3],-0.081
same,glycan array binding signal (z-score),[4],-0.076
same,glycan array binding signal (z-score),[5],0.149
same,glycan array binding signal (z-score),[6],-0.096
same,glycan array binding signal (z-score),[7],-0.076
same,glycan array binding signal (z-score),[8],-0.062
same,glycan array binding signal (z-score),[9],-0.075
same,glycan array binding signal (z-score),[10],-0.054
same,glycan array binding signal (z-score),[11],-0.091
same,glycan array binding signal (z-score),[12],-0.076
same,glycan array binding signal (z-score),[13],0.004
same,glycan array binding signal (z-score),[14],4.06
same,glycan array binding signal (z-score),[15],-0.076
same,glycan array binding signal (z-score),[16],-0.04
same,glycan array binding signal (z-score),[17],-0.072
